Among the data in PubChem BioAssay (NCATS) are max response, Potency and outcome values, retold here.

Structures are written as SMILES. Values joined by “and” are separate entries in the source; they are usually repeats but may differ in a detail not shown here. Equal entries are not always repeated. Inconclusive results are not listed. A structure can be active in one record and inactive in another. A number with no mark means an inactive call. Active and inactive are the calls of the source. Calls come from the whole dose curve; as a rule, active = well fitted inhibition curve with a large enough effect; inconclusive = small, poorly fitted or top-dose-only effect; inactive = flat fitted curve, though single readings scatter.

The subject of one assay is CRL-7250. Kind of assay: Cytotoxic Profiling of Annotated Libraries Using Quantitative High-Throughput Screening (AID 1296008). For max response: % is set by controls: 0 for no effect and ±100 for the full control effect. The following applies: Five cell lines viability, CellTiter-Glo ATP luminescence, 48-72 h; max response: stronger effect = lower value. An outline of the steps: (§1)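 Compounds were pin-transferred onto cells and incubated 48 or 72 hr at 37 degree Celsius, 95% humidity. CellTiter-Glo was added, plates sat 10 min at room temperature, then ATP-coupled luminescence was imaged as the viability read-out.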
For orientation: ATP-based viability assays read luminescence as a measure of living cells.

A further assay has as its system HaCat. The assay is described as above. The following applies: Five cell lines viability, CellTiter-Glo ATP luminescence, 48-72 h; max response: stronger effect = lower value. In outline: as §1
The next assay deals with KB-3-1. Described as above. The conditions noted are these: Five cell lines viability, CellTiter-Glo ATP luminescence, 48-72 h; max response: stronger effect = lower value. In outline:
as §1

In the next assay the test system is SC27B. Nature of the assay: qHTS profiling for inhibitors of Plasmodium falciparum proliferation (AID 504749). The conditions noted are these: P. falciparum in erythrocytes, SYBR Green DNA, 72 h; series mostly up to 28.7 µM. An outline of the steps:
(§2)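 Parasite proliferation within erythrocytes, 72 h exposure. Endpoint: SYBR Green I fluorescence after overnight lysis at room temperature. Controls: 0.29 uM artemisinin, DMSO.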

The next assay has as its system TAB113. The description is as above. The following applies: P. falciparum in erythrocytes, SYBR Green DNA, 72 h; series mostly up to 28.7 µM. In outline: as §2
Another assay has as its system TAB165. Described as above. The conditions noted are these: P. falciparum in erythrocytes, SYBR Green DNA, 72 h; series mostly up to 28.7 µM. An outline of the steps:
as §2

Another assay concerns W2. Described as above. The following applies: P. falciparum in erythrocytes, SYBR Green DNA, 72 h; series mostly up to 28.7 µM. In outline: as §2
The test system of a further assay is HEK293. Kind of assay: Cytotoxic Profiling of Annotated Libraries Using Quantitative High-Throughput Screening (AID 1296008). For max response: % is set by controls: 0 for no effect and ±100 for the full control effect. The following applies: Five cell lines viability, CellTiter-Glo ATP luminescence, 48-72 h; max response: stronger effect = lower value. In outline: as §1
For the next assay, the system named is PC49. Kind of assay: qHTS profiling for inhibitors of Plasmodium falciparum proliferation (AID 504749). The following applies: P. falciparum in erythrocytes, SYBR Green DNA, 72 h; series mostly up to 28.7 µM. In outline: as §2
The subject of the next assay is TAB109. The assay is described as above. The conditions noted are these: P. falciparum in erythrocytes, SYBR Green DNA, 72 h; series mostly up to 28.7 µM. An outline of the steps:
as §2
Note: nearly all actives have a fitted effect of over 60% in size.
Potency is the fitted concentration of half-maximal effect.

In the case of `Cn1cc(C=C2C(=O)Nc3cccnc32)c2ccccc21`, the max response was -3.71% in the assay on CRL-7250, -0.233% in the assay with HaCat and 5.23% in the assay on KB-3-1.
For `CC1=C(/C=C/C(C)=C/C=C/C(C)=C/C(=O)Nc2ccc(O)cc2)C(C)(C)CCC1`, the Potency in the assay on SC27B was 10 µM (active); with TAB113, 11.2 µM (active); in the assay with TAB165, 10 µM (active); in the assay on W2, 5.36 µM (active); with CRL-7250, 16.8 µM (active); in the assay on HEK293, 5.96 µM (active).
In the case of `NC(=O)[C@@H](CCC(F)(F)F)N(Cc1ccc(-c2ncon2)cc1F)S(=O)(=O)c1ccc(Cl)cc1`, the max response is -21.3% in the assay on CRL-7250, -0.733% in the assay on HaCat and -20.8% in the assay on KB-3-1.
`Cc1cccc(Nc2nc(-c3ccncc3)cs2)c1`: in the assay on CRL-7250, the max response was -0.257%. Further, the result with HaCat was inactive.
As to `O=C1Nc2ccc(Cl)cc2C(C#CC2CC2)(C(F)(F)F)O1` (centres undefined), the result with PC49, in the assay on TAB109 and in the assay on HaCat was inactive. The Potency result in the assay on SC27B, with TAB113 and with W2 was “inactive” each time. For the same molecule, the figures for the max response in the assay on CRL-7250, in the assay on HEK293 and with KB-3-1 were -18.6%, -29.6% and -17.5%, respectively.
For `CS(=O)(=O)N(Cc1ccco1)CC(O)Cn1c2ccccc2c2ccccc21` (centres undefined), the max response in the assay on CRL-7250 was -10% and -6.7%; in the assay with HaCat, -8.74%; in the assay with KB-3-1 it was -4.93% and 3.15%. Moreover, the molecule was classed as inactive in the assay with HaCat.
`CCn1c(C(=O)N(C2CC2)C2CC2)cc2c3c(ncn3C)c(Nc3cc(C)n(C)n3)nc21`: the max response was 3.88% and -9.32% with CRL-7250; 2.37% and -28.6% in the assay with HaCat; 3.91% and 9.29% in the assay on KB-3-1.
In the case of `O=C1NC(=O)C(=Cc2cccc(C(F)(F)F)c2)S1`, the result in the assay with CRL-7250 was inactive. For the same molecule, in the assay with HaCat, the max response is -6.56%.
For `COc1cc(O)c2c(c1)C(=O)c1cc(C)cc(O)c1C2=O`, the result in the assay on CRL-7250 was inactive. The max response is -5.67% in the assay on HaCat and -1.03% in the assay with KB-3-1.
As for `O=C1NCC2(CCN(CCc3ccccc3)CC2)O1`, the result in the assay on PC49, in the assay on TAB109, in the assay with CRL-7250, with HEK293 and in the assay on HaCat was inactive. The Potency result in the assay on SC27B, in the assay on TAB113, in the assay with TAB165 and in the assay on W2 was “inactive” in each case. For the same molecule, in the assay with KB-3-1, the max response was 9.9%.
As for `CCN(CC)C(=O)c1ccc(O)c(OC)c1`, the outcome with PC49, in the assay on TAB109 and in the assay with HaCat was inactive. The Potency entry in the assay with SC27B, with TAB113, in the assay on TAB165 and in the assay with W2 was “inactive” each time. Moreover, the max response in the assay with CRL-7250 was -9.2%; in the assay on HEK293 it was -4.79%; with KB-3-1 it was 2.39% and -3.02%.
As to `O=c1cc(-c2ccc(O)cc2)oc2cc(O)cc(O)c12`, the max response is -23.1% in the assay with CRL-7250, -20% in the assay on HaCat and 3.99% in the assay with KB-3-1.
For `C[C@H](NC(=O)c1sccc1OCc1ccc(Cl)cc1)c1ccccc1`, the Potency in the assay with CRL-7250 was 29.6 µM (active); in the assay with HEK293, 16.6 µM (active); in the assay on KB-3-1, 20.9 µM (active).
Regarding `CC[C@H]1OC(=O)[C@H](C)C(=O)[C@H](C)[C@@H](O[C@H]2O[C@H](C)C[C@H](N(C)C)[C@@H]2O)[C@](C)(OC)C[C@@H](C)C(=O)[C@H](C)[C@H]2N(CCCCn3cnc(-c4cccnc4)c3)C(=O)O[C@]12C`, the values for the max response in the assay with CRL-7250, with HaCat and with KB-3-1 were -7.01%, -0.424% and 2.84%, respectively.
Regarding `C=C1C(=O)OC2C=C(C)CCC=C(C)CCC12` (centres undefined), the max response in the assay on CRL-7250 was 0.517%; in the assay with KB-3-1, 2.36%. In the assay with HaCat, the result was inactive.
Take `O=C(O)c1c(Cl)c(Cl)c(Cl)c(Cl)c1-c1c2cc(I)c(=O)c(I)c-2oc2c(I)c(O)c(I)cc12`: the molecule was classed as inactive in the assay with PC49, in the assay on TAB109 and with HaCat. For the same molecule, the Potency result in the assay on SC27B, in the assay with TAB113, in the assay on TAB165 and in the assay on W2 was “inactive” in each case. Moreover, the results for the max response in the assay with CRL-7250 and with HEK293 were -20.2% and -16.1%, respectively.
As to `CCC(=O)O[C@]1(C(=O)CO)CC[C@H]2[C@@H]3CCC4=CC(=O)CC[C@]4(C)[C@@H]3CC[C@@]21C`, in the assay with CRL-7250, the Potency was 13.2 µM (active). Besides, the max response is -31% in the assay on HaCat and 0.702% with KB-3-1.
On to `CCS(=O)(=O)N1CC(CC#N)(n2cc(-c3ncnc4[nH]ccc34)cn2)C1`, for which, in the assay on CRL-7250, the max response was -3.54%. In the assay on HaCat, the Potency was 5.17 µM (active) and the max response is -22.3%.
Turning to `CC(C)C[C@H](CC(=O)O)C(=O)N[C@@H](Cc1c[nH]c2ccccc12)C(=O)N[C@@H](C)c1ccccc1`, the max response is -5.99% in the assay on CRL-7250, 3.15% in the assay on HaCat and 5.47% in the assay with KB-3-1.
For the molecule `CCN(CC)CCOC(=O)c1ccc(N)cc1`, the call with PC49, in the assay with TAB109, in the assay on HEK293 and with HaCat was inactive. Also, the Potency result in the assay on SC27B, in the assay on TAB113, with TAB165 and in the assay on W2 was “inactive” throughout. For the same molecule, the max response in the assay with CRL-7250 was -12%; in the assay on KB-3-1 it was 14%.
On to `N#CC1(c2ccc(NC(=O)c3cccnc3NCc3ccncc3)cc2)CCCC1`, for which the results for the max response in the assay with CRL-7250 and in the assay on KB-3-1 were -26.7% and -11.6%, respectively. For the same molecule, in the assay with HaCat, the molecule was called inactive.
With `COc1ccc(Cc2ccc(NC(N)=O)cc2)cc1-c1cccc(Cl)c1`, the max response in the assay on CRL-7250 is 2.51%; in the assay on HEK293, -15.8%; in the assay with KB-3-1 it was -9.2%.
`O=C(NCCN1CCOCC1)c1ccc(Cl)cc1`: the molecule was classed as inactive with PC49 and in the assay with TAB109. Also, the Potency entry in the assay on SC27B, in the assay on TAB113, with TAB165 and in the assay on W2 was “inactive” throughout. In addition, the max response was 0.679% in the assay with CRL-7250; -0.241% in the assay with HEK293; -12.4% in the assay on HaCat; 3.6% and -22.2% in the assay on KB-3-1.
`Cc1cccc(C)c1OCC(C)N` (centres undefined): the Potency result in the assay with SC27B and in the assay on TAB113 was “inactive” in each case. The molecule was called inactive with TAB109, in the assay with CRL-7250, with HEK293 and in the assay on HaCat. Moreover, the Potency in the assay on W2 is 6.01 µM (active). Further, the max response in the assay with KB-3-1 was 6.51%.
